# Results: PubChem BioAssay AID493231 (Broad Institute, 2011)
# Results with a measured potency or affinity are listed apart. Unmarked numbers belong to inactive results. How the calls were made is not given here.
# Target: Acyl-homoserine lactone acylase PvdQ (Pseudomonas aeruginosa (strain ATCC 15692 / DSM 22644 / CIP 104116 / JCM 14847 / LMG 12228 / 1C / PRS 101 / PAO1)) (UniProt Q9I194)
# Assay: P. aeruginosa PvdQ acylase inhibitors, dose response, biochemical, fluorescence, plate reader and imaging, cherry-picks (AID 493231);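 further: 0% = neutral control wells and -100% = reference inhibitor wells; more negative values mean stronger inhibition of the acylase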
# Settings: purified PvdQ acylase, fluorogenic substrate; series mostly up to 10 µM; activity change, negative = inhibition: at the top concentration
# Chain of Acyl-homoserine lactone acylase PvdQ (Pseudomonas aeruginosa (strain ATCC 15692 / DSM 22644 / CIP 104116 / JCM 14847 / LMG 12228 / 1C / PRS 101 / PAO1)) (Q9I194 whole entry, looked up): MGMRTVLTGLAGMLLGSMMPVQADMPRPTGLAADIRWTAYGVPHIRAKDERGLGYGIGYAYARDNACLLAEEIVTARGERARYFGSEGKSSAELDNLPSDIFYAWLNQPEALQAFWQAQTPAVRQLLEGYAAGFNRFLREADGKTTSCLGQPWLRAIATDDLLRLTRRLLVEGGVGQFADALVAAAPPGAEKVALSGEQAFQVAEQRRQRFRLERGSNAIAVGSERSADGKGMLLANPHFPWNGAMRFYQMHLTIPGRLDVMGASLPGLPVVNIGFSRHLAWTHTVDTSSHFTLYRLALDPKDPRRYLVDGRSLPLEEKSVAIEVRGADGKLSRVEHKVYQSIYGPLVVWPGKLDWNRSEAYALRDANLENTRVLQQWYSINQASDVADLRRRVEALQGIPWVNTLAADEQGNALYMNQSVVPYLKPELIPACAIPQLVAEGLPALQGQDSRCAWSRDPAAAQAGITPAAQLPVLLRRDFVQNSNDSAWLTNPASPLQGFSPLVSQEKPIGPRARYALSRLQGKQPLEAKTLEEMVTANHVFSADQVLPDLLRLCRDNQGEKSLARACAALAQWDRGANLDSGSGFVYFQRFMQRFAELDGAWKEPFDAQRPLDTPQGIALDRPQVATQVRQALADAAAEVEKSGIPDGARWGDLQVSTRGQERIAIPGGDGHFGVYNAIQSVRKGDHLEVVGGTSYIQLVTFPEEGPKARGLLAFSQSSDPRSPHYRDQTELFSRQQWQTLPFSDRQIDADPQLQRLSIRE
row,SMILES,"activity change, negative = inhibition [unspecified]"
1,Cc1cccc(NCc2ccccc2O)n1,10.3
2,O=[N+]([O-])c1ccc2c(c1)Cc1cc(F)ccc1-2,-4.84
3,Cc1cc(NCCCn2ccnc2)n2nc(-c3ccc(Cl)cc3)cc2n1,4.65
4,Cc1onc(-c2ccccc2)c1C(=O)c1c[nH]c(C(=O)NCCCN2CCOCC2)c1,9.9
5,CC(C)CCN(CCC(C)C)C(CO)(CO)CO,2.29
6,CCOC(=O)CC(NC(=O)c1ccco1)c1ccccc1Cl (stereo not given),4.68
7,Cc1cc(=O)n2nc(N3CCCC(C(=O)N4CCOCC4)C3)sc2n1 (stereo not given),-2.15
8,c1ccc(CCc2ccccn2)cc1,1.66
9,N#C/C(=C\c1ccco1)c1nc2ccccc2s1,-5.66
10,CCn1c(SCC(=O)N/N=C/c2ccc(C)o2)nnc1-c1ccc(C(C)(C)C)cc1,8.31
11,CC1(OC(=O)CCc2ccccc2)C(=O)C=C2C=C(c3ccc(C#N)cc3)N(Cc3ccccc3)C=C2C1=O (stereo not given),2.71
12,CN1C=CC=C/C1=C1\SC(=S)N(Cc2ccccc2)C1=O,8.81
13,COc1ccc(-c2cn3cc(C)ccc3n2)cc1F,-2.17
14,Cc1nc(N2CCNCC2)c2c3c(sc2n1)CCCC3,-1.68
15,Cc1ccc(-n2c(C)cn(C(=O)c3ccccc3)c2=S)cc1,8.55
16,Cc1ccc2nc(-c3ccc(O)cc3)oc2c1,4.15
17,CN1C(=O)S/C(=C\c2ccc(-n3cncn3)cc2)C1=O,-1.58
18,Clc1ccc2nc3c4ccccc4cnn3c2c1,-7.83

row,SMILES,"activity change, negative = inhibition [unspecified]"
1,COc1ccccc1OCCC(=O)OCC(=O)c1c(N)n(C)c(=O)n(C)c1=O,6.02
2,NS(=O)(=O)c1ccc(N2CCOCC2)c(C(=O)NCc2cccs2)c1,-10.9
3,Cc1ccc(-c2nc3ccsc3c(=O)o2)cc1,-7.99
4,O=C(c1ccc(-c2ccccc2)cc1)C1CCCN(C(=O)c2cncs2)C1 (stereo not given),8.65
5,COc1ccc(-c2cc3ccccc3cn2)cc1,-0.188
6,COc1cc(NC(=S)NC2CC(C)(C)NC(C)(C)C2)cc(OC)c1,-1.35
7,CS(=O)(=O)N(CC(=O)Nc1ccccc1C(=O)N1CCOCC1)c1ccccc1,13.9
8,COCCNC(=O)c1cc2nc(-c3ccccc3)cc(C)n2n1,3.65
9,O=C(Cc1cccc(NC(=O)C2CCN(C(=O)C3CCCCC3)CC2)c1)Nc1cccc(C(=O)N2CCCCC2)c1,-5.7
10,CCOc1ccc(NC(=O)NCc2cccn2C)cc1,-6.12
11,O=C(/C=C/c1cccs1)Nc1ccncc1,-7.98
12,CCN(c1ccc(NC(=O)CCNC(=O)c2ccco2)cc1)C(C)C,-9.22
13,CCSc1nc2cc(OC)c(OC)cc2c(=O)n1CC,3.52
14,Cc1ccc2[nH]c(=O)c(CC=C(Cl)Cl)c(C)c2c1,2.84
15,COc1cccc(CN(C)CC(=O)NNC(=O)c2ccc(Cl)cc2)c1,-2.77
16,NC(=O)c1ncn([C@@H]2O[C@H](CNCc3ccc(-c4cc(C(F)(F)F)ccc4Cl)o3)[C@@H](O)[C@H]2O)n1,10.7
17,O=C(O)c1cc2nccc(-c3ccco3)n2n1,-104
